YB-1 expr inh: YB-1 expression inhibition | U2OS, qRT-PCR YB-1 vs CDIP delta delta Cp, 16 h; hits give high values; zero = DMSO, each unit about twofold | delta delta Cp (YB-1 minus CDIP) (no concentration beside the values) | 0.37% of 30,000 active | AID 434959;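 active = delta delta Cp rounded down to an integer at or above 3, about 3 SD of DMSO wells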;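 also: higher means less YB-1 transcript or more CDIP transcript relative to DMSO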
PD-1 reversal: reversal of PD-1 mediated T-cell inhibition; primary human CD4 T cells, PD-L1 beads, CellTiter-Glo 96 h; activation, % (concentration not given with the values); 29,000 tested, under 10 active; AID 2316; call rule not given here
U2OS ROS induce: inducers of reactive oxygen species in cancer cells | U2OS ROS induction, H2DCF-DA fluorescence | ROS induction (% of piperlongumine), % at 10 µM | 2% of 46,000 active | AID 624156; in the data active = ROS induction above about 79%, passing the limit was not always enough; inconclusive = no clear call, values can overlap the other calls
Numbers stand for hits; 0 = inactive; ? = inconclusive; - = not tested or not shown. Rows were chosen to be rich in hits. Some 2.1% of all compounds tested hit in one or more screens of this group.

SMILES	YB-1 expr inh	PD-1 reversal	U2OS ROS induce
CC(O)CC(=O)c1cc(O)ccc1O (stereo not drawn)	4.6	0	0
O=c1ccnc(SCc2ccc(Cl)cc2)[nH]1	0	0	0
COc1ccc([Si](C)(C)[C@H]2[C@H](CCO)O[C@@]3(C(=O)N(Cc4ccc(N5CCCCC5=O)cc4)c4ccccc43)[C@@H]2C)cc1	0	-	0
Cc1cc(/N=C\N(C)C)n2c(nc3ccccc32)c1C#N	-	-	0
Cc1cc(-c2c(C(=O)Sc3ccccc3)c(C)nn2-c2ccccc2)no1	-	-	0
CC1CC(=O)C2=C(CCC34OC23C(=O)c2cccc(O)c2C4O)C1 (stereo not drawn)	0	0	0
COc1cc(-c2nnc(SCC(=O)c3cccc([N+](=O)[O-])c3)n2-c2ccccc2)cc(OC)c1OC	-	0	95
COc1ccc(S(=O)(=O)N(C)C[C@H]2Oc3c(NC(=O)c4nc5ccccc5s4)cccc3C(=O)N([C@@H](C)CO)C[C@H]2C)cc1	7.87	-	0
C[C@@H]1CN([C@H](C)CO)C(=O)Cc2cc(NS(=O)(=O)c3ccc(Cl)cc3)ccc2O[C@@H]1CN(C)Cc1ccc(Oc2ccccc2)cc1	0	0	86.0
COC(=O)C1=NNC(C(=O)OC(C)(C)C)C1c1ccccc1 (stereo not drawn)	-	-	0
CCOC(=O)c1nnn2c1nc(SCC(N)=O)c1ccccc12	0	0	0
C[C@H](CO)N1C[C@H](C)[C@@H](CN(C)C(=O)Nc2ccc3c(c2)OCO3)Oc2c(NS(=O)(=O)c3ccccc3)cccc2C1=O	0	0	0
C[C@@H]1CN([C@@H](C)CO)C(=O)Cc2cc(NS(=O)(=O)c3cccs3)ccc2O[C@@H]1CN(C)C	0	0	128
C=CCN1C(=O)/C(=C/c2cc(C)n(CCOC)c2C)C(=O)NC1=S	0	0	102
C[C@@H]1CCCCO[C@H](CN(C)Cc2ccc(C(F)(F)F)cc2)[C@@H](C)CN([C@H](C)CO)C(=O)c2cc(NC(=O)CCC(F)(F)F)ccc2O1	0	0	0
C[C@H]1CN([C@@H](C)CO)C(=O)c2cccc(NC(=O)c3ccc(-c4nccs4)cc3)c2O[C@H]1CN(C)S(=O)(=O)c1cccs1	0	0	83
C[C@H]1CN([C@@H](C)CO)C(=O)Cc2cc(NS(=O)(=O)c3cn(C)cn3)ccc2O[C@@H]1CN(C)Cc1ccncc1	0	0	79
Cc1noc(C)c1NC(=O)N(C)C[C@@H]1Oc2ccc(NS(=O)(=O)c3cccs3)cc2CC(=O)N([C@@H](C)CO)C[C@@H]1C	15	-	0
COc1ccc(OC)c(C2C(C(=O)c3ccco3)C(=O)C(=O)N2CCN(C)C)c1 (stereo not drawn)	-	0	0
CSC(=NCc1sccc1COc1ccc(Cl)cc1)NC#N	-	-	0
C[C@@H]1CN([C@@H](C)CO)C(=O)Cc2cc(NC(=O)Nc3ccc4c(c3)OCO4)ccc2O[C@@H]1CN(C)C	0	0	99
CC(C)OC(=O)c1cccc(NC(=O)c2ccc(Br)cc2)c1	-	-	0
COc1ccc(C#Cc2cnc3c(c2)C(=O)N([C@H](C)CO)C[C@H](C)[C@H](CN(C)Cc2cccc(C(F)(F)F)c2)O3)cc1OC	0	-	0
Cc1cc(Cl)ccc1NC(=O)CNS(=O)(=O)c1ccc(Br)cc1	-	0	0
O=C1Nc2ccc(Br)cc2/C1=C/c1cc2c([nH]1)CCCC2	0	0	0
SMILES	YB-1 expr inh	PD-1 reversal	U2OS ROS induce
CCn1c(SCC(=O)Nc2ccc(Br)c(Cl)c2)nnc1-c1ccccc1O	-	0	0
C[C@H](CO)N1C[C@H](C)[C@H](CN(C)S(C)(=O)=O)Oc2ccc(NC(=O)Nc3ccc4c(c3)OCO4)cc2CC1=O	0	-	0
CCC(C(=O)OC)n1cnc2c(nnn2Cc2ccccc2F)c1=O (stereo not drawn)	-	-	0
COC(=O)C(CC#Cc1ccc2c(c1)[C@]1(C(=O)N2)[C@H](c2ccccc2OCCO)N2[C@H](c3ccccc3)[C@H](c3ccccc3)OC(=O)[C@H]2[C@@H]1C(=O)NC[C@H](O)c1ccccc1)C(=O)OC	0	-	204.9
C=CCNC(=O)[C@@H]1[C@H]2C(=O)O[C@H](c3ccccc3)[C@H](c3ccccc3)N2[C@H](c2ccc(OCCO)cc2)[C@@]12C(=O)Nc1ccc(C#CCC(C(=O)OC)C(=O)OC)cc12	0	-	?
Cc1nc(-c2ccccc2)sc1C(=O)C1C(=O)C(=O)N(CCCN2CCOCC2)C1c1cccs1 (stereo not drawn)	-	0	115
C[C@@H]1CCCCO[C@H](CN(C)C)[C@@H](C)CN([C@H](C)CO)C(=O)c2cc(NS(=O)(=O)c3ccc(F)cc3)ccc2O1	0	-	92.7
C[C@@H]1CCCCO[C@@H](CN(C)C(=O)Nc2ccc(C(F)(F)F)cc2)[C@@H](C)CN([C@H](C)CO)C(=O)c2cc(NS(=O)(=O)c3ccc(F)cc3)ccc2O1	0	0	81.9
COc1ccc(NC(=O)CN2CCN(C(=O)c3ccco3)CC2)cc1	-	0	0
CCOc1cccc2cc(-c3nc4ccccc4s3)c(=O)oc12	0	0	0
O=C(Nc1cccc(-c2nc3ccccc3[nH]2)c1)c1ccccc1	-	-	0
C[C@H](CO)N1C[C@H](C)[C@H](CN(C)Cc2ccc(Oc3ccccc3)cc2)Oc2ccc(NS(=O)(=O)c3ccc(F)cc3)cc2CC1=O	0	0	113.9
CC(C)c1cc(NC(C)c2ccccc2)n2c(nc3ccccc32)c1C#N (stereo not drawn)	-	-	257

Source: PubChem BioAssay
